Measured values reported in PubChem BioAssay AID1159580 (chemical genetic matrix, 2015).
Hit rate of the full screen: of about 5,500 compounds, about 2,000 (36%) were called active. Roughly 18% stayed inconclusive and do not appear here. Rule as the data show it: active = normalized growth mostly below about 0.91 (no sharp cut-off); inconclusive = no clear call, values can overlap the other calls; inactive = mostly above about 0.92. The list shows a part of the results.

Assay: chemical genetic growth profiling, strain panel (AID 1159580);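 also: tested at 20 µM; growth read once vehicle control cultures reached saturation at 30 °C; 1 = growth at the plate median or of vehicle wells; lower values mean less growth of the strain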
Conditions: growth OD
[1] = S. cerevisiae deletion strains, locus YAL040C, strain CLN3, active compounds read low
[2] = S. cerevisiae deletion strains, locus YCL061C, strain MRC1 (second series), active compounds read low
[3] = S. cerevisiae deletion strains, locus YDR363W, strain ESC2, active compounds read low
[4] = S. cerevisiae deletion strains, locus YER002W, strain NOP16, active compounds read low
[5] = S. cerevisiae deletion strains, locus YGR078C, strain PAC10, active compounds read low
[6] = S. cerevisiae deletion strains, locus YJR075W, strain HOC1, active compounds read low
[7] = S. cerevisiae deletion strains, locus YMR307W, strain GAS1, active compounds read low
[8] = S. cerevisiae deletion strains, locus YNL128W, strain TEP1, active compounds read low
[9] = S. cerevisiae deletion strains, locus YNL153C, strain GIM3, active compounds read low
[10] = S. cerevisiae deletion strains, locus YNL175C, strain NOP13, active compounds read low
[11] = S. cerevisiae deletion strains, locus YNL197C, strain WHI3, active compounds read low
[12] = S. cerevisiae deletion strains, locus YNL224C, strain SQS1, active compounds read low
[13] = S. cerevisiae deletion strains, locus YOR083W, strain WHI5 (second series), active compounds read low
[14] = S. cerevisiae deletion strains, locus YPL241C, strain CIN2, active compounds read low
[15] = S. cerevisiae deletion strains, locus YMR263W, strain SAP30, active compounds read low

Measured: normalized growth

O=C(O)CNC(=O)C(CS)Cc1ccccc1 (stereo not given)
inactive: S. cerevisiae deletion strains, locus YAL013W, strain DEP1, active compounds read low 1.01 | [1] 1.05 | [2] 1 | [3] 1.01 | [4] 0.994 | [5] 1.01 | [6] 0.996 | [7] 1 | [8] 1.02 | [9] 1.07 | [10] 1.01 | [11] 0.967 | [12] 1 | S. cerevisiae deletion strains, locus YNL322C, strain KRE1, active compounds read low 0.995 | [13] 1.04 | S. cerevisiae deletion strains, locus YPL055C, strain LGE1, active compounds read low 1.01 | [14] 1.01

CC(=O)SC1CC2=CC(=O)CC[C@]2(C)C2CC[C@@]3(C)C(CC[C@@]34CCC(=O)O4)C12 (stereo not given in full)
inactive: [1] 0.996 | [2] 1 | S. cerevisiae deletion strains, locus YDR150W, strain NUM1, active compounds read low 1.01 | [3] 1 | [4] 0.982 | [5] 1.01 | S. cerevisiae deletion strains, locus YGR229C, strain SMI1, active compounds read low 1.01 | [6] 1.01 | [15] 0.99 | [7] 1.03 | [8] 0.986 | [10] 1.01 | [11] 0.999 | [12] 1 | [13] 1.01 | [14] 1.01

CC(=O)O[C@@H]1CC2C(C)(C)C(=O)[C@@H]3O[C@@H]3[C@]2(C)C2CC[C@]3(C)C(=CC(=O)O[C@H]3c3ccoc3)[C@@]21C (stereo not given in full)
inactive: S. cerevisiae deletion strains, locus YBR021W, strain FUR4, active compounds read low 0.995 | S. cerevisiae deletion strains, locus YBR229C, strain ROT2, active compounds read low 0.94 | S. cerevisiae deletion strains, locus YCL029C, strain bik1, active compounds read low 0.967 | S. cerevisiae deletion strains, locus YDL035C, strain GPR1, active compounds read low 0.958 | S. cerevisiae deletion strains, locus YDL074C, strain BRE1, active compounds read low 0.989 | S. cerevisiae deletion strains, locus YDL101C, strain DUN1, active compounds read low 0.994 | S. cerevisiae deletion strains, locus YDL134C, strain PPH21, active compounds read low 0.988 | S. cerevisiae deletion strains, locus YDL185W, strain tfp1, active compounds read low 0.964 | S. cerevisiae deletion strains, locus YDL192W, strain arf1, active compounds read low 0.976 | S. cerevisiae deletion strains, locus YDR101C, strain arx1, active compounds read low 0.975 | S. cerevisiae deletion strains, locus YDR162C, strain NBP2, active compounds read low 0.98 | S. cerevisiae deletion strains, locus YDR318W, strain mcm21, active compounds read low 0.995 | S. cerevisiae deletion strains, locus YDR388W, active compounds read low 0.999 | S. cerevisiae deletion strains, locus YDR502C, strain sam2, active compounds read low 1.01 | S. cerevisiae deletion strains, locus YEL061C, strain CIN8, active compounds read low 0.979 | S. cerevisiae deletion strains, locus YER110C, active compounds read low 0.975 | S. cerevisiae deletion strains, locus YER155C, strain BEM2, active compounds read low 0.998 | S. cerevisiae deletion strains, locus YER167W, strain BCK2, active compounds read low 0.981 | S. cerevisiae deletion strains, locus YGL078C, strain dbp3, active compounds read low 1.01 | S. cerevisiae deletion strains, locus YGL086W, strain mad1, active compounds read low 0.99 | S. cerevisiae deletion strains, locus YGL248W, strain PDE1, active compounds read low 1.01 | [5] 1.01 | S. cerevisiae deletion strains, locus YGR135W, strain pre9, active compounds read low 1.07 | S. cerevisiae deletion strains, locus YGR252W, strain gcn5, active compounds read low 0.997 | S. cerevisiae deletion strains, locus YHR030C, strain SLT2, active compounds read low 0.989 | S. cerevisiae deletion strains, locus YHR079C, strain IRE1 (second series), active compounds read low 0.985 | S. cerevisiae deletion strains, locus YHR094C, strain hxt1, active compounds read low 0.981 | S. cerevisiae deletion strains, locus YHR129C, strain ARP1, active compounds read low 0.988 | S. cerevisiae deletion strains, locus YHR200W, strain rpn10, active compounds read low 0.985 | S. cerevisiae deletion strains, locus YIL066C, strain RNR3, active compounds read low 0.948 | S. cerevisiae deletion strains, locus YIL073C, strain SPO22, active compounds read low 0.956 | S. cerevisiae deletion strains, locus YIL125W, strain kgd1, active compounds read low 0.987 | S. cerevisiae deletion strains, locus YIR030C, strain dcg1, active compounds read low 0.99 | S. cerevisiae deletion strains, locus YJL095W, strain BCK1, active compounds read low 1.04 | S. cerevisiae deletion strains, locus YJL134W, strain LCB3, active compounds read low 0.982 | S. cerevisiae deletion strains, locus YJL168C, strain set2, active compounds read low 0.996 | S. cerevisiae deletion strains, locus YJL187C, strain SWE1 (second series), active compounds read low 1.01 | S. cerevisiae deletion strains, locus YJR043C, strain POL32, active compounds read low 0.96 | [6] 1 | S. cerevisiae deletion strains, locus YKL009W, strain mrt4, active compounds read low 0.976 | S. cerevisiae deletion strains, locus YKL068W, active compounds read low 0.986 | S. cerevisiae deletion strains, locus YKL085W, strain MDH1 (second series), active compounds read low 0.996 | S. cerevisiae deletion strains, locus YKL085W, strain MDH1, active compounds read low 0.996 | S. cerevisiae deletion strains, locus YKR001C, strain vps1, active compounds read low 0.971 | S. cerevisiae deletion strains, locus YLR039C, strain RIC1, active compounds read low 0.99 | S. cerevisiae deletion strains, locus YLR058C, strain SHM2, active compounds read low 0.974 | S. cerevisiae deletion strains, locus YLR102C, strain apc9, active compounds read low 0.981 | S. cerevisiae deletion strains, locus YLR262C, strain YPT6, active compounds read low 0.963 | S. cerevisiae deletion strains, locus YLR268W, strain sec22, active compounds read low 0.948 | S. cerevisiae deletion strains, locus YLR330W, strain CHS5, active compounds read low 0.988 | S. cerevisiae deletion strains, locus YLR371W, strain rom2, active compounds read low 0.979 | S. cerevisiae deletion strains, locus YLR418C, strain cdc73, active compounds read low 0.993 | S. cerevisiae deletion strains, locus YML016C, strain PPZ1, active compounds read low 0.972 | S. cerevisiae deletion strains, locus YML032C, strain rad52, active compounds read low 0.962 | S. cerevisiae deletion strains, locus YML124C, strain tub3, active compounds read low 0.991 | S. cerevisiae deletion strains, locus YMR078C, strain ctf18, active compounds read low 0.993 | S. cerevisiae deletion strains, locus YMR223W, strain ubp8, active compounds read low 1 | [15] 1.01 | [7] 0.999 | S. cerevisiae deletion strains, locus YNL067W, strain RPL9B, active compounds read low 1.03 | [8] 0.948 | [9] 1.02 | S. cerevisiae deletion strains, locus YNL233W, strain BNI4, active compounds read low 1.03 | S. cerevisiae deletion strains, locus YNL250W, strain rad50, active compounds read low 1.01 | S. cerevisiae deletion strains, locus YNL271C, strain bni1, active compounds read low 0.999 | S. cerevisiae deletion strains, locus YNL298W, strain CLA4, active compounds read low 0.995 | S. cerevisiae deletion strains, locus YNL307C, strain MCK1, active compounds read low 0.987 | S. cerevisiae deletion strains, locus YNR052C, strain pop2, active compounds read low 1.04 | S. cerevisiae deletion strains, locus YOL012C, strain htz1 0.875 | S. cerevisiae deletion strains, locus YOL147C, strain pex11, active compounds read low 0.993 | S. cerevisiae deletion strains, locus YOR061W, strain CKA2, active compounds read low 0.936 | S. cerevisiae deletion strains, locus YOR069W, strain VPS5, active compounds read low 0.995 | S. cerevisiae deletion strains, locus YOR136W, strain idh2, active compounds read low 0.99 | S. cerevisiae deletion strains, locus YOR144C, strain elg1, active compounds read low 0.988 | S. cerevisiae deletion strains, locus YOR184W, strain ser1, active compounds read low 0.963 | S. cerevisiae deletion strains, locus YOR316C, strain cot1, active compounds read low 0.986 | S. cerevisiae deletion strains, locus YPR119W, strain clb2, active compounds read low 0.993 | S. cerevisiae deletion strains, locus YPR141C, strain kar3, active compounds read low 0.989 | S. cerevisiae deletion strains, locus YPR163C, strain tif3, active compounds read low 0.982 | S. cerevisiae deletion strains, locus YPR167C, strain met16, active compounds read low 0.999 | S. cerevisiae deletion strains, strain wtn01, active compounds read low 0.96 | S. cerevisiae strains, strain wild type, active compounds read low 0.973
